SMN2 splice up – SMN2 splice variant enhancement | hit rate 2.8% among 210,000 | AID 1458 | HEK293 SMN2-luciferase splicing reporter, luminescence, 30-36 h | Potency, µM (highest dose often 46.1 µM), for inactives: top-dose activity change, positive = activation, usual class: activators; note: % of control where 0% means no effect; nearly all actives have a fitted effect of over 55% in size
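HEK293 cells carry an SMN2 […]–luciferase reporter in which exon 7 inclusion puts luciferase in frame. Cells were plated 10-12 h before compound addition, then incubated 30-36 h at 37C. ONE-Glo luminescence was read; sodium butyrate at 4.5 mM final served as control.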
ELG1 genotox – inducers of genotoxicity in HEK293T ELG1-luciferase cells; HEK293T ELG1-luciferase reporter, luminescence, 16 h; hit rate 1.3% among 330,000; Potency, µM (doses to about 46 µM), without a hit: top-dose activity change, positive = activation, most hits filed as activators; AID 504466; note: % of control where 0% means no effect; nearly all actives have a fitted effect of over 60% in size
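Reporter readout depends on ELG1 protein level, which increases with genetic stress. After 16 hr compound exposure at 37 °C, luciferase activity was quantified using ONE-Glo.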
NPC1 promoter act – NPC1 promoter activation; Huh7 NPC1 promoter luciferase reporter, 24 h; Potency, µM (series often up to 9.22 µM), inactives show top-dose activation, most hits filed as activators; hit rate 2.4% among 320,000; AID 485313; note: % of control where 0% means no effect; nearly all actives have a fitted effect of over 60% in size
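Luminescence read-out of NPC1 promoter-driven luciferase in stably transfected Huh7 cells; compounds delivered in DMSO and left 24 h at 37C, 5% CO2, qHTS titration format.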
Rab9 prom act – activates the Rab9 promoter; hit rate 2.8% among 320,000; Huh7 Rab9 promoter-luciferase reporter, luminescence, 24 h; Potency, µM (highest dose often 9.22 µM), inactives show top-dose activation, negative = inhibition, actives largely listed as activators; AID 485297; note: % of control where 0% means no effect; nearly all actives have a fitted effect of over 60% in size
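Using Huh7 cells stably transfected with Rab9 promoter–luciferase, compounds were incubated 24 h at 37 °C, 5% CO2; luciferase luminescence was read 10 min after reagent addition.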
ELG1 repair inh – inhibitors of ELG1-dependent DNA repair in HEK293T cells; HEK293T ELG1-luciferase reporter, luminescence, 16 h; DNA damage induced by 5-fluorouridine; Potency, µM (doses to about 46.1 µM), for the others: at the top dose activity change, negative = inhibition, hits mostly inhibitors; hit rate 2.3% among 330,000; AID 504467; note: % is set by controls: 0 for no effect and ±100 for the full control effect; nearly all actives have a fitted effect of over 55% in size
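Reporter activity after DNA damage by 5-fluorouridine is monitored. Compound-treated cells incubate 16 hr at 37 °C, then ONE-Glo is added for 30 min before luminescence reading.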
FLuc modulator – firefly luciferase modulation, counter-screen for miR-21 project; P08659; purified FLuc, Km substrates, luminescence inhibition; Potency, µM (titrated, usually from 57.5 µM), for the others: top-dose activity change, negative = inhibition, actives largely listed as inhibitors; hit rate 6.9% among 360,000;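 note: plate controls were vehicle for no effect and reference inhibitor for full effect; nearly all actives have a fitted effect of over 55% in size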
Target sequence (P08659 whole entry, looked up): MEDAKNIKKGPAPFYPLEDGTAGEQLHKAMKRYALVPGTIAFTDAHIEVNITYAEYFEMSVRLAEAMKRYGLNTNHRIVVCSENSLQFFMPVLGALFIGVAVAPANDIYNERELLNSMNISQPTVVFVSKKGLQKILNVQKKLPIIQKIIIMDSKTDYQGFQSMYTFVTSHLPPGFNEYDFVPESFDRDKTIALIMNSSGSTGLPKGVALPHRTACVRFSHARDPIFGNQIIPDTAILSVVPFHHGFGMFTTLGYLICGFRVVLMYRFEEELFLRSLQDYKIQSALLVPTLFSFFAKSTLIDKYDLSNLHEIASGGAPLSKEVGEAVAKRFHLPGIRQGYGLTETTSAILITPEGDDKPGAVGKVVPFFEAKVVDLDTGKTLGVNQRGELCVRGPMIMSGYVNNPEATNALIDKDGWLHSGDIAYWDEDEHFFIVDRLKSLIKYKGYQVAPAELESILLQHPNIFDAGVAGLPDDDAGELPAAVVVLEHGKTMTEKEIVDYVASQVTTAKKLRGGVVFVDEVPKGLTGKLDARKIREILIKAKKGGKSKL
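Purified P. pyralis luciferase, 10 nM final, with Km-level 10 uM D-luciferin and 10 uM ATP in 50 mM Tris acetate pH 7.5, 10 mM Mg acetate, 0.01% Tween-20, 0.05% BSA; 6-point qHTS titration about 60 µM downward; luminescence read.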
* marks the source's active call; other numbers are inactive results; ? = inconclusive; . = not tested or not shown. Shown are actives, neighbours in structure and some others; about 9.2% of the full set was active somewhere. Calls come from the whole dose curve; as a rule, active = well fitted curve in the direction sought with a large enough effect; inconclusive = small, poorly fitted or top-dose-only effect, or another doubt; inactive = no such curve, though single readings can be large; an effect the other way counts as inactive or inconclusive. Potency is the fitted concentration of half-maximal effect.

SMILES | SMN2 splice up | ELG1 genotox | NPC1 promoter act | Rab9 prom act | ELG1 repair inh | FLuc modulator
Cc1cc(Br)ccc1OCC(=O)NC1CCCC1 | . | ? | -7% | -6% | 20% | ?
COc1ccc(/C=C/c2ccc3c(Br)ccc(O)c3n2)cc1 | . | ? | ? | ? | ? | 5.4µM*
O=C(NCc1ccco1)c1ccc(Cn2c(SCc3ccccc3F)nc3cccnc32)cc1 | . | . | . | . | . | 8.5µM*
CCCCc1ccc(NS(=O)(=O)c2cccs2)cc1 | . | -1% | -1% | -2% | 16% | -2%
Cn1c(=O)c2[nH]c(COc3ccc(C(C)(C)C)cc3)nc2n(C)c1=O | . | -13% | -7% | -13% | 5.8µM* | ?
CC(C)CCNC(=O)C1CC(c2cccc([N+](=O)[O-])c2)=NO1 (stereo not given) | -17% | 3% | 3% | 9% | 9% | 0%
CC(Sc1nnc(-c2ccco2)o1)C(=O)NCCC1=CCCCC1 (stereo not given) | 6% | -1% | 1% | -5% | 5% | 1%
COCCn1c(-c2ccccc2)nc2ccccc21 | -5% | 3% | -2% | -2% | ? | ?
Cc1ncc(CO)c2c1Oc1nc(-c3ccccc3F)nc(SCC(=O)N(C)c3ccccc3)c1C2 | . | -8% | -2% | 0% | 2.9µM* | 2%
O=C(Nc1ccc2oc(-c3cccnc3)nc2c1)c1cc2ccccc2o1 | -21% | -18% | 9% | 3% | 18µM* | ?
N/C(=N\OC(=O)c1cccc(Cl)c1)c1ccccn1 | 14µM* | ? | 3.2µM* | 3.2µM* | ? | 0.6µM*
NC(=S)n1[nH]c(-c2ccc([N+](=O)[O-])cc2)c(N=Nc2cccc(Cl)c2)c1=O | -62% | -20% | -14% | -22% | 3.7µM* | -17%
Cc1cc(C)cc(OCC(=O)OCC(=O)Nc2cc(S(=O)(=O)N3CCOCC3)ccc2C)c1 | . | -3% | -1% | 1% | 9% | 2%
Cc1ccc(-n2cnc3sc(C)c(C)c3c2=O)cc1 | 13µM* | ? | ? | 2.5µM* | ? | ?
CC(C)(C)c1ccccc1NC(=O)c1ccc2c(c1)SC1=NS(=O)(=O)CCN12 | . | -11% | 1% | -4% | 21µM* | -3%
Cc1cc(-c2nnc(SCC(=O)Nc3ccc(C)c(C)c3)n2N)n[nH]1 | . | 1% | 18% | 6% | 23% | 11µM*
O=C(NC1CC1)c1scc2c1OCCO2 | -8% | -5% | 0% | 2% | 16µM* | -1%
COc1cccc(Nc2ncnc3sccc23)c1 | . | 15% | ? | ? | ? | 17µM*
COc1ccc(OCc2cc(C(=O)NCCc3ccccc3)no2)c(Cl)c1 | . | -5% | -20% | 2% | -13% | ?
CC1Oc2ccccc2C=C1/C=N/NC(=O)c1ccccc1O (stereo not given) | 13µM* | -3% | ? | ? | -8% | 1.7µM*
CN(C)c1ccc(N=Nc2ccccc2C(=O)OCC(=O)Nc2ccccc2C(F)(F)F)cc1 | 26% | 7% | -1% | 24% | 17% | 9.5µM*
Cc1nc2ccccc2c2oc(C(=O)N3CCC(N4CCCCC4)CC3)cc12 | 11% | 7% | -1% | -12% | -1% | -1%
O=C(c1cc(-c2ccc(Br)cc2)on1)N1CCOCC1 | . | 3.7µM* | 0.32µM* | 0.32µM* | ? | 1.9µM*
CCCCOc1ncnc2c1[nH]c1ccccc12 | -77% | 0% | -5% | -13% | ? | 11µM*
Cc1ccccc1OCc1nc2ccccc2n1C | . | ? | 3.2µM* | 4µM* | ? | 8.5µM*
SMILES | SMN2 splice up | ELG1 genotox | NPC1 promoter act | Rab9 prom act | ELG1 repair inh | FLuc modulator
CC(Sc1nnc(N)s1)C(=O)Nc1ccc2c(c1)OCO2 (stereo not given) | . | 1% | 1% | 3% | 4% | -16%
COc1ccc(/C=N/Nc2nc(Nc3ccccc3)nc(N3CCCC3)n2)cc1[N+](=O)[O-] | 0% | ? | -9% | -19% | ? | -13%
CCCC[C@@H]1C[C@H]1C(NC(=O)c1ccccc1)c1ccc(-c2ccccc2)cc1 (stereo not given in full) | -37% | . | . | . | . | .
O=C(COc1ccc2cc(Br)ccc2c1Br)N1CCOCC1 | . | 0% | 4% | 18% | 17% | ?
Cc1ccc(CNc2nc3ccccc3n2C)o1 | . | ? | ? | 2µM* | ? | ?
NC(=O)c1sc2nc3c(cc2c1N)CCCCCC3 | . | -1% | 2.5µM* | ? | ? | 19µM*
COc1ccc(-c2noc(CCC(=O)Nc3cc(OC)ccc3OC)n2)cc1 | -23% | -3% | -2% | 0% | ? | ?
Cc1coc2cc3oc(=O)c(CCC(=O)N[C@@H](CCCNC(N)=O)C(=O)O)c(C)c3cc12 | . | -1% | 1% | 5% | 0% | 2%
COc1ccccc1NC(=O)C(C)OC(=O)C(C)SCC(=O)Nc1ccc(C)cc1 (stereo not given) | . | -3% | 1% | 2% | -5% | 2%
CN(C)S(=O)(=O)c1ccc(NC(=O)CSc2nc3ccccc3n2-c2ccccc2)cc1 | -66% | -3% | -7% | -18% | ? | 4%
COc1cc2c(cc1OC)C(C)N(C(=O)Cn1ncc3c1-c1cc(C)ccc1OC3)CC2 (stereo not given) | -33% | -12% | -4% | -6% | 18µM* | 6%
Cc1ccc(C)c(NC(=O)C2CC3CCC2C3)c1 (stereo not given) | . | 5% | 12% | 10% | ? | ?
O=C(COC(=O)CNC(=O)c1ccc(Br)cc1)Nc1nnc(-c2ccccc2)o1 | . | -2% | 1% | -4% | 3% | ?
COC(=O)c1c(-c2ccc(Br)cc2)csc1NC(=O)Cc1ccc(OC)c(OC)c1 | -74% | -13% | -2% | -19% | 18µM* | 0%
CCc1cccc(C)c1NC(=O)Cn1ncc2c3ccccc3n(Cc3ccccc3)c2c1=O | -8% | . | . | . | . | 0%
COc1cc2c(cc1OC)C(C1C(=O)CC(C)CC1=O)N(C(=O)CCl)CC2 (stereo not given) | -6% | -2% | -2% | -1% | 16% | 0%
O=C(Cc1nc2ccccc2s1)c1ccc(O)cc1O | ? | ? | 3.2µM* | 3.2µM* | ? | ?
O=C(Nc1ccccc1)C(=O)Nc1ccccn1 | 4.5µM* | ? | ? | 0.45µM* | ? | 1.7µM*
COc1ccc2cc(CCNC(=O)c3cc4ccccc4o3)c(=O)[nH]c2c1 | . | -5% | 2% | -1% | -8% | 6%
O=C(Cc1ccccc1)NCC(=O)OCC(=O)c1ccc(OC(=O)c2ccccc2)cc1 | 8% | 7% | 0% | -2% | 14% | -1%
